Assay outcomes deposited in PubChem by several laboratories.
Only some compounds are listed: those with a hit (about 0.95% of all), similar ones and a draw of the others.
RN4220 kill – growth inhibition of S. aureus RN4220, primary screen, OD600 | 16 h | actives 0.33% (n = 330,000) | inhibition, % (no concentration beside the values) | AID 1259311, 2017; in the data active means inhibition above about 85%
BJeLR lethal – MLPCN primary cell-based screen for lethality selective to Ras in HRASV12 cells; BJeLR (HRASV12) viability, CellTiter-Glo ATP luminescence, 48 h; inhibition, % (test concentration not listed); actives 0.17% (n = 300,000); AID 1554, 2009; in the data active means inhibition above about 50%
ugtP null kill – growth inhibition of ugtP-null S. aureus, primary screen, RN4220 ugtP deletion, OD600. actives 0.54% (n = 330,000). growth inhibition, % (test concentration not listed). AID 1259309, 2017. 16 h; in the data active means growth inhibition above about 68%
PrPC surface inh – inhibitors of human cell surface prion protein PrPC, primary screen, cell-based, TR-FRET; Major prion protein (Homo sapiens), P04156; TR-FRET read-out; inhibition, % at 13.8 µM; actives 0.43% (n = 370,000); in the data active means inhibition above about 24%
Of the large screens only hits and unclear results are named; the others gave an inactive call.

CC(C)(C)NC(=O)CN(Cc1cccs1)C(=O)C1COc2ccccc2O1 (configuration not stated)	none
CCn1cc(C(=O)O)c(=O)c2cc(F)c(N3CCN(C(=S)NC(=O)c4ccccc4C)CC3)cc21	RN4220 kill 100, ugtP null kill 100
Cc1nc2ccccc2n1/N=C/c1ccc([N+](=O)[O-])o1	none (no result: RN4220 kill, ugtP null kill)
CN(C)Cc1c(O)ccc2[nH]cnc12	none
O=C1C=CC(=O)N1c1ccc(Sc2ccc([N+](=O)[O-])cc2)cc1	BJeLR lethal 64 (no result: RN4220 kill, ugtP null kill, PrPC surface inh)
O=C(CC(=O)NN=Cc1c(F)cccc1Cl)NCc1ccccc1	none (no result: BJeLR lethal, PrPC surface inh)
O=C(NN=Cc1c(O)ccc2ccccc12)c1cccc(C(F)(F)F)c1	ugtP null kill 100 (no result: BJeLR lethal, PrPC surface inh)
CCCN1CCS(=O)(=O)N(Cc2cn(Cc3ccccc3)nn2)C(C(=O)OC)C1 (configuration not stated)	none (no result: RN4220 kill, BJeLR lethal, ugtP null kill)
CC(C)COC(=O)c1ccc2c(c1O)C(=O)c1ccccc1C2=O	RN4220 kill 92, ugtP null kill 93
Cc1nnc(SCC2=C(C(=O)O)N3C(=O)[C@@H](NC(=O)Cn4cnnn4)[C@H]3SC2)s1	RN4220 kill 97, ugtP null kill 100
CCN1CCN(CC(=O)N2N=C(c3cccs3)CC2c2ccc(OC)c(OC)c2)C(=O)C1=O (configuration not stated)	none
CCCCN1C(=N)N(C(C)CN2CCCC2CN2C(N)=NCC2CC(C)C)CC1Cc1ccccc1 (configuration not stated)	none (no result: BJeLR lethal, PrPC surface inh)
Cc1cccnc1NC(=O)CSc1ncnc2sc(C)c(C)c12	none (no result: RN4220 kill, ugtP null kill)
Cc1cc(OCCn2cc(/C(N)=N/O)c3ccccc32)ccc1Cl	ugtP null kill 93
COc1ccc(CSCC(=O)NN=Cc2ccccc2OCc2ccccc2)cc1	none (no result: BJeLR lethal, PrPC surface inh)
O=C(c1ccc(NC(=S)Nc2ccc(Cl)c(Cl)c2)cc1)N1CCCC1	RN4220 kill 101, ugtP null kill 100
Cc1cc(C(=O)NN=Cc2ccc([N+](=O)[O-])s2)n[nH]1	RN4220 kill 100, ugtP null kill 98 (no result: BJeLR lethal, PrPC surface inh)
Cc1nc(Nc2ccc(Cl)c(Cl)c2)sc1C(=O)Nc1ccccc1	RN4220 kill 93, ugtP null kill 99
CCOc1ccc(NS(=O)(=O)c2ccc(NC(=S)NC(=O)CC(C)C)cc2)cc1	ugtP null kill 87
CCCC(=O)Nc1ccc(C(=O)N/N=C/c2ccc([N+](=O)[O-])o2)cc1	BJeLR lethal 122 (no result: RN4220 kill, ugtP null kill)
O=C(O)CCN1C(=O)/C(=C\c2ccc(-c3nc4ccccc4s3)o2)SC1=S	RN4220 kill 109, ugtP null kill 101 (no result: PrPC surface inh)
Cc1ccc(N=C2SC(C(=O)Nc3ccc(OC(F)(F)F)cc3)C(N)=C2C(=O)Nc2c(C)cc(C)cc2C)cc1 (configuration not stated)	RN4220 kill 100, ugtP null kill 100 (no result: BJeLR lethal)
CCc1nnc(NS(=O)(=O)c2ccc(NC(=S)NC(=O)c3ccc(F)cc3)cc2)s1	ugtP null kill 87
COc1ccc(C=NNC(=O)C2c3ccccc3Oc3ccccc32)c(OC)c1	none (no result: BJeLR lethal, PrPC surface inh)
COC1=CC(=O)c2nc(Cl)ccc2C1=O	none (no result: RN4220 kill, BJeLR lethal, ugtP null kill)
Cn1ncc(C#N)c1/N=C/N(Cc1ccccc1)Cc1ccccc1	none (no result: RN4220 kill, ugtP null kill)
CC(=NNC(=O)CNC(=O)c1ccc2c(c1)OCO2)c1ccco1	none (no result: BJeLR lethal, PrPC surface inh)
N#CC(C#N)=C1C=CC=CN1/C(=C\c1ccco1)C(=O)c1ccc(Cl)cc1	ugtP null kill 89 (no result: BJeLR lethal)
O=C(O)c1cc(-c2cccs2)nc2ccc(F)cc12	none
COc1ccc(N(C(=O)CCl)C(C(=O)NCCc2ccccc2)c2cccs2)cc1 (configuration not stated)	BJeLR lethal 114
CCOC(=O)CNC(=O)CSc1nc(Cc2cccs2)nc2ccccc12	none
C=C1C(=O)OC2CC(C)C3C=CC(=O)[C@@]3(C)C(OC(=O)CC(=O)OC3C4C(=C)C(=O)OC4CC(C)C4C=CC(=O)[C@]43C)C12 (some centres not stated)	none (no result: BJeLR lethal, PrPC surface inh)
O=C(ON=C(c1ccccc1)c1ccccn1)c1cccc2ccccc12	none (no result: BJeLR lethal, PrPC surface inh)
Cc1nnc(SCC2=C(C(=O)O)N3C(=O)C(NC(=O)Cn4cnnn4)C3SC2)s1 (configuration not stated)	RN4220 kill 100, ugtP null kill 100
CN(Cc1c(F)cccc1Cl)C(=O)c1ccc(COc2ccccc2)cc1	RN4220 kill 97, ugtP null kill 100
Fc1ccc(C[n+]2csc3ccccc32)cc1	none (no result: RN4220 kill, ugtP null kill)
CCCc1ccc(-c2cc(C(=O)N/N=C/c3ccc([N+](=O)[O-])o3)c3ccccc3n2)cc1	none (no result: RN4220 kill, ugtP null kill)
CC(=O)Nc1cccc(C(C)=NNC(=O)c2ccccc2Cl)c1	none (no result: BJeLR lethal, PrPC surface inh)
O=C(NCc1ccccc1)c1c(Cl)nc(Cl)c(Cl)c1Cl	BJeLR lethal 70
COc1cc([C@H]2c3[nH]c4ccccc4c3C[C@H]3C(=O)N4[C@@H](c5cc(OC)c(OC)c(OC)c5)c5[nH]c6ccccc6c5C[C@H]4C(=O)N23)cc(OC)c1OC	BJeLR lethal 83 (no result: RN4220 kill, ugtP null kill, PrPC surface inh)
Cc1ccc(C(=O)Nc2ccc(Br)c(C(F)(F)F)c2)cc1	ugtP null kill 91
CCn1nc(C)cc1-c1nnc(SCC(=O)Nc2ccccc2)n1CCCOC	none
Cc1cccc(Nc2nc(N)nc(CCl)n2)c1	BJeLR lethal 94
CC(C)(C)NS(=O)(=O)c1ccc(NC(=S)NC(=O)C2CCC2)cc1	none (no result: RN4220 kill, ugtP null kill)
Clc1ccc(C[n+]2csc3ccccc32)cc1	RN4220 kill 87, ugtP null kill 100 (no result: BJeLR lethal)
O=C(NN=Cc1ccc([N+](=O)[O-])o1)c1cn(-c2ccccc2)nc1-c1ccc(Cl)cc1	RN4220 kill 99, ugtP null kill 99 (no result: BJeLR lethal, PrPC surface inh)
O=S1(=O)CC2c3ccccc3CN2CN1Cc1ccccc1 (configuration not stated)	none (no result: RN4220 kill, BJeLR lethal, ugtP null kill)
Cc1c2ccncc2cc2c1[nH]c1ccccc12	none (no result: BJeLR lethal)
CC12CCC(CC1=NO)C2(C)CBr (configuration not stated)	none (no result: BJeLR lethal, PrPC surface inh)
O=C(OC1C(Cc2ccccc2)NS(=O)(=O)C2CC3C=C[C@]12O3)c1ccccc1Br (some centres not stated)	none (no result: BJeLR lethal, PrPC surface inh)
O=C(NN=Cc1c(O)ccc2ccccc12)C1CC1	ugtP null kill 90 (no result: BJeLR lethal)
Cc1ccccc1NC(=O)CNC(=O)c1ccc(C(F)(F)F)cc1	none
Cc1ccccc1OCC(=O)NN=Cc1ccc(Sc2nc3ccccc3s2)o1	none (no result: BJeLR lethal, PrPC surface inh)
CCn1cc(C(=O)O)c(=O)c2cnc(N3CCN(C(=S)NC(=O)c4ccccc4)CC3)nc21	none
Cc1cccc(-c2c(NC(=O)c3ccco3)oc3c(C)cccc3c2=O)c1	none
Cc1ccc(C(C)C)c(OCc2nn(CC(=O)c3ccc(OC(F)F)cc3)c3[n+]2CCCCC3)c1	RN4220 kill 100, ugtP null kill 95 (no result: PrPC surface inh)
CC1CCN(CCC(=O)NN=Cc2ccc([N+](=O)[O-])cc2)CC1	none (no result: BJeLR lethal, PrPC surface inh)
CCC(=NNC(=S)Nc1ccc(OC)cc1)c1ccc(OC(F)F)cc1	none (no result: BJeLR lethal, PrPC surface inh)
CC(C)CC(=O)NC(=S)Nc1ccc(S(=O)(=O)NC(C)(C)C)cc1	ugtP null kill 87
COc1cc(C=NNC(=Nc2ccc(C)cc2)c2nc3ccccc3s2)ccc1O	none (no result: BJeLR lethal, PrPC surface inh)
CCN1C(=O)C(=C2C=Cc3cc(C)ccc3N2CC)N(C)C1=S	none (no result: BJeLR lethal, PrPC surface inh)
Cc1c(CCOC(=O)CC23CC4CC(CC(C4)C2)C3)sc[n+]1Cc1ccccc1	ugtP null kill 100
CSCc1cc(N(C)c2ccccc2)nc(-c2ccccc2)n1	ugtP null kill 88
